Laboratory results published in PubChem BioAssay (NCI).
“And” between values parts separate entries of the source, which are not always exact repeats. Identical values can stand only once. This is part of a sample that, as a whole, favours compounds with a hit. Of some 83,000 tested, about 20% had one in any assay.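 How to read the values: 0–100, growth inhibition (40 = 60% inhibited); 0, no net growth; -100 to 0, cell death (-40 = 40% of starting cells died; -100 = all dead).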

How the values were obtained:
Test in all cases: NCI-60 one-dose screen, 48 h (100 = growth as untreated, 0 = no growth, -100 = all killed)
Conditions in all cases: 10 µM unless noted; active = growth percent below 10; inactive = the rest
[1] = system: HCT-15 colon
[2] = system: HT29 colon
[3] = system: SNB-75 CNS
[4] = system: SNB-19 CNS
[5] = system: U251 CNS
[6] = system: SK-MEL-5 melanoma
[7] = system: UACC-62 melanoma
[8] = system: LOX IMVI melanoma
[9] = system: SK-MEL-28 melanoma
[10] = system: PC-3 prostate

Measured: growth

O=COCCCc1ccccc1
inactive: [1] 107% | [2] 95.9% | [3] 109% | [4] 96.7% | [5] 94.5% | [6] 98.2% | [7] 88.7% | [8] 99% | [9] 108%

O=C1c2ccccc2C(c2ccccc2)C1c1ccccc1 (stereo not given)
inactive: [1] 71.8% | [2] 98.9% | [3] 63.5% | [4] 91.9% | [5] 101% | [6] 87.5% | [7] 67.8% | [8] 88.5% | [9] 111%

COc1ccc(S(=O)(=O)c2ccc(F)cc2)cc1
inactive: [1] 95.6% | [2] 106% | [3] 101% | [4] 93.1% | [5] 101% | [6] 106% | [8] 81.5% | [9] 104%

N=C(N)N1CCc2ccccc2C1
inactive: [1] 109% and 103% | [2] 102% and 105% | [3] 98% and 109% | [4] 99.9% and 103% | [5] 89.2% and 98.4% | [6] 102% and 111% | [7] 99.3% and 99% | [8] 84.3% and 113% | [9] 109%

Clc1ccc2c(c1)N(C1CCCN(Cc3ccccc3)C1)c1ccccc1S2 (stereo not given)
inactive: [1] 26.6% | [2] 76.7% | [3] 27.6% | [4] 41.6% | [5] 17.4% | [6] 23.3% | [8] 57% | [9] 56.9%

CC(=O)Oc1cc(C)c(OC(C)=O)c(C)c1C
inactive: [1] 98% | [2] 114% | [3] 132% | [4] 96.4% | [5] 104% | [6] 91.4% | [7] 93.1% | [8] 83.6% | [9] 130%

Cc1ccc(S(=O)(=O)n2ccnc2)cc1
inactive: [1] 105% | [2] 106% | [3] 87.6% | [4] 117% | [5] 101% | [10] 103% | [6] 99.9% | [8] 95.5% | [9] 111%

CCn1c2ccc(N(C)C)cc2c2cc(N(C)C)ccc21
inactive: [1] 112% | [2] 78.9% | [3] 99.3% | [4] 102% | [5] 93.9% | [6] 97.6% | [7] 91.9% | [8] 96.8% | [9] 98.9%

O=C1C=CC(=O)N1Cc1ccco1
inactive: [1] 11.6% | [2] 34.1% | [3] 101% | [4] 91% | [5] 81.4% | [6] 86.4% | [7] 86.4% | [8] 76.6%

O=C(c1ccncc1)c1c(Cc2ccccc2)ccc2ccccc12
inactive: [1] 91.5% | [2] 84.9% | [3] 90.4% | [4] 96.7% | [5] 88.8% | [6] 80.1% | [8] 90.8%

c1ccc2c[n+](Cc3ccc4ccccc4n3)ccc2c1
inactive: [1] 106% | [2] 57.2% | [3] 79.7% | [4] 71.2% | [5] 55.4% | [10] 50.9% | [6] 15.1% | [8] 88.8% | [9] 87.6%

COC(=O)c1nc(=S)[nH]c(C(=O)OC)c1C(=O)c1ccc(OC)cc1
inactive: [1] 100% | [2] 106% | [3] 101% | [4] 101% | [5] 108% | [6] 97.3% | [7] 95.9% | [8] 94.8% | [9] 109%

O=c1[nH]c(=S)[nH]n1C(=S)n1[nH]c(=S)[nH]c1=O
inactive: [1] 112% | [2] 106% | [3] 92% | [4] 99.9% | [5] 93.6% | [6] 93% | [7] 94.4% | [8] 95.6%

CN1C2C=CC(=O)C1C1C(=O)N(c3ccccc3)C(=O)C12 (stereo not given)
inactive: [1] 42% | [2] 48.8% | [3] 92.6% | [4] 95.7% | [5] 62.1% | [6] 92% | [7] 84.3% | [8] 38.7% | [9] 95.4%
